This is an account of results in PubChem BioAssay (EPA / NIEHS).

Active and inactive are the calls of the source. Rule for the calls: active = hit-call score of the fitted dose curve at least 0.9, where 1 is the maximum; inactive = score below 0.9.

The nature of the test: ATG_Ets_CIS: Attagene CIS-FACTORIAL HepG2 Assay for human Erythroblast Transformation Specific (ETS) (AID 2282941). As to conditions: HepG2 ETS cis-reporter transcription, actives raise or lower the signal. On the procedure:
ATG_CIS is a cell-based, multiplexed-readout assay that uses HepG2, a human liver cell line, with measurements taken at 24 hours after chemical dosing in a 24-well plate.ATG_Ets_CIS is one of 52 assay component(s) measured or calculated from the ATG_CIS assay. It is designed to make measurements of mRNA induction, a form of inducible reporter, as detected with fluorescence intensity signals by Reverse transcription polymerase chain reaction (RT-PCR) and Capillary electrophoresis technology.Data from the assay component ATG_Ets_CIS was analyzed into 1 assay endpoint. This assay endpoint, ATG_Ets_CIS, was analyzed with bidirectional fitting relative to DMSO as the negative control and baseline of activity. Using a type of inducible reporter, measures of mRNA for gain or loss-of-signal activity can be used to understand the reporter gene at the transcription factor-level as they relate to the gene ETS1. Furthermore, this assay endpoint can be referred to as a primary readout, because this assay has produced multiple assay endpoints where this one serves a reporter gene function. To generalize the intended target to other relatable targets, this assay endpoint is annotated to the dna binding intended target family, where the subfamily is winged helix-turn-helix.
Human liver HepG2 cells are transiently transfected with multiple reporter transcription units (MRTUs) in 6-well plates using FuGene 6 reagent (Roche; 3 ml FuGene/1 mg DNA). The MRTU constructs are regulated by a cis-regulating element (promoter). […] A major difference between the CIS and TRANS system is that in CIS activities of endogenous TFs are measured, whereas the TRANS assay evaluates changes in activities of exogenous, chimeric NR-Gal4 proteins. […] At the end of 24 hour incubation, total RNA was isolated using TriZol reagent (Invitrogen). The isolated RNA is then reverse-transcribed using oligo(dT) primer and Mo-MLV reverse transcriptase (Invitrogen) with DNAse I (Ambion) treatment for 30 min. The one-tenth of the produced cDNA was amplified by PCR using Taq DNA polymerase (Invitrogen) and two reporter sequence-specific primers. The PCR products were fluorescently labeled by primer extension with 6-arboxyfluorescein (6-FAM) 5'-labeled reporter sequence-specific primer (2 min at 95 C, 20 s at 68 C and 10 min at 72 C) and these products were digested with 5U of HpaI (New England Biolabs) for 2h at 37 C. The fragments were purified using Qiaquick PCR columns (Qiagen), analyzed on an ABI 3130xL genetic analyzer (Applied Biosystems) with peak positions identified by using a set of X-rhodamine (ROX)-labeled MapMarker1000 molecular weight standards (BioVentures). The raw capillary electrophoresis data was processed using Attagraph software (Attagene).
With `CCCCC(CC)C(=O)Cl` (stereo not given), the call was inactive.
Same read-out and setting: with `N#Cc1cccnc1` the entry was “inactive”; with `CCOP(=S)(OCC)O/N=C(\C#N)c1ccccc1`, “inactive”; with `C#CCO`, “inactive”.
Regarding `CCOc1ccc(N)cc1`, the result was inactive.
On the same count and under the same terms, with `Cl[C@H]1OCCO[C@@H]1Cl` the entry was “inactive”; with `CC(C)=CC1C(C(=O)OCc2cccc(Oc3ccccc3)c2)C1(C)C` (stereo not given), “inactive”; with `CC(=O)C(F)(F)C(F)(F)F`, “inactive”.
For the compound `COc1ccc([N+](=O)[O-])cc1O`, the result was inactive.
On to `CNC(=O)N(C)c1nc2ccccc2s1`, for which the compound was called inactive.
Still for that read-out and setting: with `c1ccc2c(c1)Oc1ccccc1O2` the entry was “inactive”.
As for `C#C[C@]1(O)CC[C@H]2[C@@H]3CCC4=CC(=O)CC[C@]4(C)[C@H]3CC[C@@]21C`, the result was inactive.
Turning to `C=CC(=O)NC(C)(C)CC(C)=O`, the call was inactive.
Consider `O=S1OC[C@@H]2[C@H](CO1)[C@]1(Cl)C(Cl)=C(Cl)[C@@]2(Cl)C1(Cl)Cl` (stereo not given in full), for which the compound was called inactive.
On to `CCCSP(=S)(OCC)Oc1ccc(SC)cc1` (stereo not given), for which the compound was called inactive.
With `Cc1cc(Cl)ccc1O`, the call was inactive.
Same read-out and setting: with `O=c1oc2ccccc2c(O)c1C(CC(O)c1ccc(-c2ccc(Br)cc2)cc1)c1ccccc1` (stereo not given) the entry was “inactive”; with `c1ccc2sc(SNC3CCCCC3)nc2c1`, “inactive”.
In the case of `C[CH2][Hg][S]c1ccccc1C(=O)O`, the AC50 was 3.71 µM (active).
For `Oc1cc(Cl)c(Cl)cc1Cl`, the result was inactive.
Turning to `CC(C)(c1ccc(O)c(-c2ccccc2)c1)c1ccc(O)c(-c2ccccc2)c1`, the compound was called inactive.
Same read-out and setting: with `CC1(C)COP(Oc2ccccc2)OC1` the entry was “inactive”.
Same read-out and setting: with `C[N+](C)(C)Cc1ccccc1` the entry was “inactive”; with `Nc1ccc(-c2ccccc2)cc1`, “inactive”; with `C=CCOC(F)(C(F)(F)F)C(F)(F)F`, “inactive”.
Consider `O=NN1CCCCCC1`, for which the call was inactive.
In the case of `O=C(NC(=O)c1c(F)cccc1F)Nc1cc(Cl)c(OC(F)(F)C(F)C(F)(F)F)cc1Cl` (stereo not given), the compound was called inactive.
Consider `CCOC(=O)Cc1ccccc1`, for which the compound was classed as inactive.
For the compound `Cc1cc(SCc2sc(-c3ccc(C(F)(F)F)c(F)c3)nc2C)ccc1OCC(=O)O`, the compound was classed as inactive.
Turning to `COCCl`, the result was inactive.
For the compound `CCOP(=S)(OCC)Oc1ccc(Cl)cc1Cl`, the result was inactive.
For the compound `Cc1c([N+](=O)[O-])c(C)c([N+](=O)[O-])c(C(C)(C)C)c1[N+](=O)[O-]`, the compound was called inactive.
Take `COc1ccccc1N`: the compound was called inactive.
In the case of `CC(C)(C1CCC(O)CC1)C1CCC(O)CC1` (stereo not given), the result was inactive.
Consider `CCCCCCCCCCCCCl`, for which the compound was called inactive.
For the compound `O=[N+]([O-])c1ccc(Cl)c([N+](=O)[O-])c1`, the call was inactive.
Consider `CCC[CH2][Sn]([CH2]CCC)([CH2]CCC)[CH2]CCC`, for which the result was inactive.
For the compound `O=NN1CCCCCCC1`, the call was inactive.
On to `Brc1c(Br)c(Br)c(Oc2c(Br)c(Br)c(Br)c(Br)c2Br)c(Br)c1Br`, for which the outcome was inactive.
In the case of `OCCCCO`, the compound was called inactive.
